Among the data in ChEMBL document CHEMBL1961873, “Compounds: GSK PKIS; Assays: Nanosyn kinase panel” (2012) are inhibition values, retold here.

For assay [1], the target named is Dual specificity protein kinase CLK3 (Homo sapiens) (UniProt P49761). The settings on record: at 1 µM.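 Further: each value is the mean inhibition of CLK3.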
In assay [2] the target is Dual specificity tyrosine-phosphorylation-regulated kinase 1A (Homo sapiens) (UniProt Q13627). The settings on record: at 0.1 µM.
Assay [3] shares this target. The settings on record: at 1 µM.
Assay [4] has as its target Dual specificity tyrosine-phosphorylation-regulated kinase 1B (Homo sapiens) (UniProt Q9Y463). To be noted: at 0.1 µM.
Assay [5] shares this target. The settings on record: at 1 µM.
Assay [6] concerns the target T1, Dual specificity tyrosine-phosphorylation-regulated kinase 2 (Homo sapiens) (UniProt Q92630).
T1 sequence (whole entry): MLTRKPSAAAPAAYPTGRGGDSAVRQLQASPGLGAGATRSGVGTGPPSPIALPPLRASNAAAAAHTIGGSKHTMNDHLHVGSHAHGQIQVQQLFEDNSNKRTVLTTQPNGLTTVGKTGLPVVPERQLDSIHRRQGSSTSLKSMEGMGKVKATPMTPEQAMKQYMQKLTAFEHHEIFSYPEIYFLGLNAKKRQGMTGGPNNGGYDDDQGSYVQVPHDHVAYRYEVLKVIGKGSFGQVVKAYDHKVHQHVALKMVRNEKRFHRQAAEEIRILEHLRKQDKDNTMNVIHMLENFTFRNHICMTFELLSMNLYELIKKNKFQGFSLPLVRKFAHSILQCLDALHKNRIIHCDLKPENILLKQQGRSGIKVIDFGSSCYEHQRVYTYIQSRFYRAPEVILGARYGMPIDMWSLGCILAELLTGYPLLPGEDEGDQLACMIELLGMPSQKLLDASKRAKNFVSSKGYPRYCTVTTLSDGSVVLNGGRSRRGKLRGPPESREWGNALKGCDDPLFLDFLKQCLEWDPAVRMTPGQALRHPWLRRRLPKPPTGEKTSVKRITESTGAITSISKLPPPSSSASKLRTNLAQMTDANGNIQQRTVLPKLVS
To be noted: at 0.1 µM.

Assay [7] concerns the target T1, Dual specificity tyrosine-phosphorylation-regulated kinase 2 (Homo sapiens). The settings on record: at 1 µM.
The target in assay [8] is Glycogen synthase kinase-3 alpha (Homo sapiens) (UniProt P49840). The settings on record: at 0.1 µM.
Chain of Glycogen synthase kinase-3 alpha (Homo sapiens) (P49840 2-483 limits assumed): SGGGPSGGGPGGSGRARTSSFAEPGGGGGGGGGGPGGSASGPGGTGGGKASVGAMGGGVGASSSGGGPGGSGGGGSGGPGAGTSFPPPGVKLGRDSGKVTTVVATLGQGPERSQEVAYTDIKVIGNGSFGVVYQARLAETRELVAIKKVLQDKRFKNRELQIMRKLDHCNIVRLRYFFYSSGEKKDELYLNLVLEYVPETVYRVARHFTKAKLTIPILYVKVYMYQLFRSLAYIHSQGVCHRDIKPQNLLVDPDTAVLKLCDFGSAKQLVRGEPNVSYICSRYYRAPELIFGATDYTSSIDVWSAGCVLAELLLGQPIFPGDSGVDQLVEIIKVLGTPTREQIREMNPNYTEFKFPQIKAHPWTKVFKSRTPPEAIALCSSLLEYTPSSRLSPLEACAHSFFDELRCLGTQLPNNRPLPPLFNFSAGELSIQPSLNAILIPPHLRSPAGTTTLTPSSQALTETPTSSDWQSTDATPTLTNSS
Assay [9] has the same target. The settings on record: at 1 µM.
The target of assay [10] is Glycogen synthase kinase-3 beta (Homo sapiens) (UniProt P49841). To be noted: at 0.1 µM.
Chain of Glycogen synthase kinase-3 beta (Homo sapiens) (P49841 whole entry, looked up): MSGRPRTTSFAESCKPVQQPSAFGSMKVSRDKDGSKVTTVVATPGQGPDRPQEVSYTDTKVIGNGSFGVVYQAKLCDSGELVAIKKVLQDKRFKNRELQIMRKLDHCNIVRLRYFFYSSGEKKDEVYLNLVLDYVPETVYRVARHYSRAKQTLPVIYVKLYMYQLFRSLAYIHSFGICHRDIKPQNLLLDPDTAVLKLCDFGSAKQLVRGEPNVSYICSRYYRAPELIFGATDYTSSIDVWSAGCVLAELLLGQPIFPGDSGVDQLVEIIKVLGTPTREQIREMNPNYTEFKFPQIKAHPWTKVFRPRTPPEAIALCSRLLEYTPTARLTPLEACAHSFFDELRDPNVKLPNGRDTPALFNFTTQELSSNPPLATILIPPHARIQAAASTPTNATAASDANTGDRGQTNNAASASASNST
For assay [11] the target is unchanged. The settings on record: at 1 µM.
The target of assay [12] is Homeodomain-interacting protein kinase 1 (Homo sapiens) (UniProt Q86Z02). To be noted: at 0.1 µM.
Chain of Homeodomain-interacting protein kinase 1 (Homo sapiens) (Q86Z02 whole entry, looked up): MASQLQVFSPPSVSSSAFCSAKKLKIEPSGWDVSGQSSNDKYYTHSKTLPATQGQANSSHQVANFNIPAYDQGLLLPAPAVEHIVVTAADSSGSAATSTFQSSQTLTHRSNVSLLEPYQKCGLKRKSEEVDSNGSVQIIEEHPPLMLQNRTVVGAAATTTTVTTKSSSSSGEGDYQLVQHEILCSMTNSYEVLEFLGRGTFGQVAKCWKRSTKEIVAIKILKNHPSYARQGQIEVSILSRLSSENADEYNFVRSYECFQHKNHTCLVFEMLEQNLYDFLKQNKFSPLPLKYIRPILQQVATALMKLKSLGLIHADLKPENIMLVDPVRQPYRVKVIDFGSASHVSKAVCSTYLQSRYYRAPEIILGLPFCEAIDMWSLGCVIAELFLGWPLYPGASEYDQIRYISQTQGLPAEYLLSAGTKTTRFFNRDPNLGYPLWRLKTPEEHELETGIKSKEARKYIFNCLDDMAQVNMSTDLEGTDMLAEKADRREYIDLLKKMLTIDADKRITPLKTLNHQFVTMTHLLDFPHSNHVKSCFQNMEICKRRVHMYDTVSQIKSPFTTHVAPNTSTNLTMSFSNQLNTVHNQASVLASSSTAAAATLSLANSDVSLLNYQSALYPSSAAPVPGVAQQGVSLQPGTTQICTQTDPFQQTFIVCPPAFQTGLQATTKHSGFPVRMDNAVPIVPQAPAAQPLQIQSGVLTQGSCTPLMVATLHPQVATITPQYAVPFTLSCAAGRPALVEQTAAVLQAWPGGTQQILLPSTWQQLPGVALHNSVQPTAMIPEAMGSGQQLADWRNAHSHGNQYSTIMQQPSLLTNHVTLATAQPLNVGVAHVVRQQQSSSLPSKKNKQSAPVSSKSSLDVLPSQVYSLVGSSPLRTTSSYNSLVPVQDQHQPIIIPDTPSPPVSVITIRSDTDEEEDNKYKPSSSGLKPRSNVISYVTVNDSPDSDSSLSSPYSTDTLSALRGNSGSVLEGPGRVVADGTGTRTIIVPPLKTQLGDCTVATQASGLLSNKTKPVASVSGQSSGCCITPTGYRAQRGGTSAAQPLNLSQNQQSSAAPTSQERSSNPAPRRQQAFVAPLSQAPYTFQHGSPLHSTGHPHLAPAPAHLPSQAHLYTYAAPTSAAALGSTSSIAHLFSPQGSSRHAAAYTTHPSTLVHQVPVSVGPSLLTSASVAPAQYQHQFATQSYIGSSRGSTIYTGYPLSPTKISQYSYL
For assay [13] the target is unchanged. To be noted: at 1 µM.
The target in assay [14] is T2, Homeodomain-interacting protein kinase 4 (Homo sapiens) (UniProt Q8NE63).
T2 sequence (whole entry): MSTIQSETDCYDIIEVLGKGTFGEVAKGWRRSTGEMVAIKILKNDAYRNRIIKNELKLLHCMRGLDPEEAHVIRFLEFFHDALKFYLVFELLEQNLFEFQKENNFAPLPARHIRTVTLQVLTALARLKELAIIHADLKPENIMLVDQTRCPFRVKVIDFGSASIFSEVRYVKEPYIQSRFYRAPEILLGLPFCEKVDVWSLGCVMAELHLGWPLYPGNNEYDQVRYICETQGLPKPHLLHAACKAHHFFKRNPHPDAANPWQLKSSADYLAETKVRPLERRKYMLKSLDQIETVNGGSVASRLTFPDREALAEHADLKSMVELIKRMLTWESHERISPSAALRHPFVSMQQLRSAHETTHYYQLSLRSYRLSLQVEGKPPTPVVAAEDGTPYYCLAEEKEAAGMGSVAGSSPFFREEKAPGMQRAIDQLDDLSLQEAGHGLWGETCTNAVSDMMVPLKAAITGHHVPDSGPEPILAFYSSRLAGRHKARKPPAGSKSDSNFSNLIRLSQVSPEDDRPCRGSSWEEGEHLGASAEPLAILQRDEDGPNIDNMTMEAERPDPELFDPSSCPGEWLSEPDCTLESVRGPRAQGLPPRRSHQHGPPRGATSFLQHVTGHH
The settings on record: at 0.1 µM.

Assay [15] deals with T2, Homeodomain-interacting protein kinase 4 (Homo sapiens). To be noted: at 1 µM.
Assay [16] addresses Mitogen-activated protein kinase 9 (Homo sapiens) (UniProt P45984). To be noted: at 0.1 µM.
Assay [17] has the same target. The settings on record: at 1 µM.
Assay [18] concerns the target Mitogen-activated protein kinase 1 (Homo sapiens) (UniProt P28482). The settings on record: at 0.1 µM.
Assay [19] shares this target. The settings on record: at 1 µM.
Assay [20] addresses Mitogen-activated protein kinase 3 (Homo sapiens) (UniProt P27361). To be noted: at 0.1 µM.

Chain of Mitogen-activated protein kinase 9 (Homo sapiens) (P45984 whole entry, looked up): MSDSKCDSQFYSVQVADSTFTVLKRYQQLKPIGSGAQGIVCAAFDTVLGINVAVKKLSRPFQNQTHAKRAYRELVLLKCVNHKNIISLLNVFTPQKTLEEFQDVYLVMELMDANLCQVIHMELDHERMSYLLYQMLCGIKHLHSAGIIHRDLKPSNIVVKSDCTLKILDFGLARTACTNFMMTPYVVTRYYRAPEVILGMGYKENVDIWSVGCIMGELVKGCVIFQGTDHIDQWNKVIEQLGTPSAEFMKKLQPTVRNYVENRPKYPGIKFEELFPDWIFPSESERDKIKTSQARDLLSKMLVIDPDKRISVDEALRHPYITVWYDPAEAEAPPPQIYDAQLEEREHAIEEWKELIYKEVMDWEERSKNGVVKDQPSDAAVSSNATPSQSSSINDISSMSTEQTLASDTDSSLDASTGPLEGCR
Chain of Mitogen-activated protein kinase 3 (Homo sapiens) (P27361 whole entry): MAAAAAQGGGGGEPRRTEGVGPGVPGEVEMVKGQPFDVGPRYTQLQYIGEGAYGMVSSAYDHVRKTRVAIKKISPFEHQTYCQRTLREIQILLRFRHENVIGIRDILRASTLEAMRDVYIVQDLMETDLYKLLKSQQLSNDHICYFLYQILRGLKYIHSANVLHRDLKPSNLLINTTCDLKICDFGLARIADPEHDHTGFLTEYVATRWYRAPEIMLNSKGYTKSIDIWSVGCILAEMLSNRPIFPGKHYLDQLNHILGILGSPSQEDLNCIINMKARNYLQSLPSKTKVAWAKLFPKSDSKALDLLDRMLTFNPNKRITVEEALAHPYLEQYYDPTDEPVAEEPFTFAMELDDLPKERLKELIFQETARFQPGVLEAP
Chain of Mitogen-activated protein kinase 1 (Homo sapiens) (P28482 whole entry): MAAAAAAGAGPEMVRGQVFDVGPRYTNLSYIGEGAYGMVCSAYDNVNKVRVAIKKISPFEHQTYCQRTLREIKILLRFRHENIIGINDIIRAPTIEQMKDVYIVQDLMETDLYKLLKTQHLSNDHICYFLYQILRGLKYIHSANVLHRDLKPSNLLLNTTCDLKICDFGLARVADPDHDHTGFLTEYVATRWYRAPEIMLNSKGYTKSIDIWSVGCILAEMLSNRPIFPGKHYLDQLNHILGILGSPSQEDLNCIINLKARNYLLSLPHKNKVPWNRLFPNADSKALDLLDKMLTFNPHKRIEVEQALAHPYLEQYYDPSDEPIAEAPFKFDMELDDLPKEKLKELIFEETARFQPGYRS
Chain of Dual specificity protein kinase CLK3 (Homo sapiens) (P49761 whole entry, looked up): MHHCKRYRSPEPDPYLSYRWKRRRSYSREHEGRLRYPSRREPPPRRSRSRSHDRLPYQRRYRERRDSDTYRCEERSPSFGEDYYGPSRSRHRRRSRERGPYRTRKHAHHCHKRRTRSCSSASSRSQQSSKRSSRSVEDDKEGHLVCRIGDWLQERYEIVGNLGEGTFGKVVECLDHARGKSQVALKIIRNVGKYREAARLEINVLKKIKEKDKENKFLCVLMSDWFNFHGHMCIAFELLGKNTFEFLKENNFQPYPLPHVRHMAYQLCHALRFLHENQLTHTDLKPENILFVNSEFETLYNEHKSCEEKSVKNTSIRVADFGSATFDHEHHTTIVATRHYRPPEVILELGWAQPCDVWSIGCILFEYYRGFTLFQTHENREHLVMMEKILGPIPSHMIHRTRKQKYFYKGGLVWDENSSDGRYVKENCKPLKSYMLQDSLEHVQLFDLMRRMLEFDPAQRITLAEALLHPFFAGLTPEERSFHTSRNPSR
Chain of Dual specificity tyrosine-phosphorylation-regulated kinase 1B (Homo sapiens) (Q9Y463 whole entry, looked up): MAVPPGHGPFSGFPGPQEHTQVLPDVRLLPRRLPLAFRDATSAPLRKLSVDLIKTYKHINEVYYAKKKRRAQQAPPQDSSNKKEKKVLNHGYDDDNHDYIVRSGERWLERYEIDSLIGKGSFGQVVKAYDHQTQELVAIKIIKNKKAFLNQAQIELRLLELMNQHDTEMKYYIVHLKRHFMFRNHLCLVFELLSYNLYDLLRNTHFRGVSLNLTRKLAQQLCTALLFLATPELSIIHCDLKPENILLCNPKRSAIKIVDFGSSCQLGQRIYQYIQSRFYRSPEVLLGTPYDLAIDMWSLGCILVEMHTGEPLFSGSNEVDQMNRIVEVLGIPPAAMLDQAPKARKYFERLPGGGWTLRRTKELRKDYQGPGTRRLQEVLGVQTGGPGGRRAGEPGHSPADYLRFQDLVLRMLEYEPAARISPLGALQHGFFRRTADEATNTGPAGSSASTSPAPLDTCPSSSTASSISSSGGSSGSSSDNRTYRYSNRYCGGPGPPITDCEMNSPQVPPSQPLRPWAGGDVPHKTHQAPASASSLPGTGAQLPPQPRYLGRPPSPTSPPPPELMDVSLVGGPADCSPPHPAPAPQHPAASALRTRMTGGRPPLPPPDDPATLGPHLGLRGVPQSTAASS

For `Fc1cccc(COc2ccc(Nc3ncncc3C#Cc3ccccc3)cc2Cl)c1`, the inhibition was found to be 2.05% in assay [1]; 2.88% in assay [2]; 5.18% in assay [3]; 0.4% in assay [4]; 1.45% in assay [5]; 3.74% in [6]. The inhibition is 4.05% in [7]; 3.26% in assay [8]; 4.91% in assay [9]; 2.3% in assay [10]; 6.26% in assay [11]; 3.88% in assay [12]. In addition, the inhibition amounted to 4.2% in [13]; 1.31% in assay [14]; 1.7% in [15]; 2.97% in assay [16]; 7.96% in assay [17]; 5.17% in [18]. In addition, the inhibition in assay [19] is 4.95%; in assay [20] it was 4.94%.
In the case of `CC1=C(C(=O)Nc2ccc3[nH]ncc3c2)C(c2ccc(F)cc2)N=C(c2ccc(C(F)(F)F)nc2)N1` (stereo not given), the inhibition in assay [1] is 2.08%; in [2], 1.92%; in [3], 2.39%; in [4] it was 1.23%; in [5], 1.37%; in [6], 1.37%. In addition, the inhibition in [7] worked out at 1.27%; in assay [8], 1.54%; in [9], 4.37%; in [10] it was 1.95%; in [11], 4.71%; in [12], 0.16%. For the same compound, the inhibition in assay [13] is 2.28%; in assay [14], 0.68%; in assay [15], 1.53%; in [16], 1.61%; in assay [17] it was 4.98%; in [18] it was -1.73%. Also, the inhibition in [19] came to 3.17%; in assay [20], 1.81%.
In the case of `COC(=O)Nc1nc2cc(Oc3ccc(NC(=O)Nc4ccccc4)cc3)ccc2[nH]1`, the inhibition in [1] is 2%; in assay [2] it was 0.64%; in assay [3] it was 2.92%; in assay [4], -0.93%; in assay [5], 1.92%; in [6], 0.59%. In addition, the inhibition is 0.89% in assay [7]; 4.23% in assay [8]; 8.26% in assay [9]; 3.5% in [10]; 8.21% in [11]; 0.47% in [12]. Also, the inhibition is 2.14% in assay [13]; 3.11% in assay [14]; 2.22% in [15]; 3.28% in assay [16]; 3% in [17]; 4.54% in [18]. Further, the inhibition in assay [19] is 2.22%; in assay [20], 4.71%.
Take `CN(C)CCNC(=O)Nc1ccc(N(C)c2ccnc(Nc3ccc(CS(C)(=O)=O)cc3)n2)cc1`: the inhibition in assay [1] worked out at 2.89%; in assay [2], 2.86%; in assay [3], 5.24%; in assay [4], 1.37%; in [5] it was 1.57%; in assay [6], 2.66%. The inhibition in assay [7] turned out to be 4.33%; in [8], 1.56%; in [9] it was 4.32%; in assay [10], 0.61%; in [11] it was 4.47%; in [12] it was 0.8%. For the same compound, the inhibition in assay [13] is 4.6%; in [14] it was 0.19%; in [15] it was 3.28%; in assay [16], 4.37%; in assay [17], 5.22%; in assay [18] it was 5.77%. The values for the inhibition in [19] and in assay [20] were 4.8% and 2.98%, respectively.
In the case of `Cc1ccc(-c2cc3c(NC(=O)C4CC4)ncnc3o2)cc1`, the inhibition in assay [1] came to 7.45%; in [2] it was 4.14%; in [3], 12.6%; in [4] it was 1.1%; in assay [5], 4.52%; in assay [6] it was 2.48%. Besides, the inhibition in [7] is 8.21%; in assay [8] it was 12.4%; in assay [9] it was 48.7%; in [10] it was 7.9%; in assay [11], 38.2%; in [12], 1.63%. For the same compound, the inhibition in [13] turned out to be 9.22%; in assay [14], 1.44%; in assay [15], 7.28%; in assay [16], 0.97%; in [17], 5.49%; in assay [18] it was 2.94%. For the same compound, the results for the inhibition in assay [19] and in assay [20] were 4.73% and 3%, respectively.
For the compound `O=C(O[C@H]1CN[C@H](C#Cc2cc3ncnc(Nc4ccc(OCc5cccc(F)c5)c(Cl)c4)c3s2)C1)N1CCOCC1`, the inhibition was 2.04% in assay [1]; 2.71% in [2]; 6.81% in [3]; -1.11% in assay [4]; -0.95% in [5]; 3.84% in assay [6]. Besides, the inhibition stood at 3.68% in [7]; 3.45% in assay [8]; 4.35% in assay [9]; 2.75% in assay [10]; 4.2% in assay [11]; 1.86% in [12]. Also, the inhibition in assay [13] came to 0.81%; in [14] it was 2.71%; in assay [15], 4.99%; in [16], 3.19%; in assay [17], 7.19%; in assay [18], 7.72%. Moreover, the inhibition in [19] is 5.38%; in assay [20], 4.82%.
Turning to `NS(=O)(=O)c1cccc(N/C=C2\C(=O)Nc3ccccc32)c1`, the inhibition in assay [1] amounted to 3.43%; in assay [2] it was 4.67%; in assay [3] it was 7.61%; in [4], 1.69%; in assay [5], 4.25%; in assay [6], 3.56%. The inhibition was 9.5% in assay [7]; 4.32% in assay [8]; 20% in assay [9]; 3.36% in assay [10]; 19.7% in assay [11]; -0.03% in [12]. Besides, the inhibition in [13] is 2.88%; in assay [14], 0.43%; in [15], 4.51%; in assay [16], 7.2%; in assay [17], 10.9%; in assay [18], 2.99%. The inhibition was 4.54% in [19] and 1.72% in assay [20].

Usually inhibition stands for the relative decrease from the control value, in per cent.
